# Inconclusive results are not listed. Where a call stands in place of a potency, no number is given. Activity calls are given as the source filed them. Calls follow the shape of the dose curve; as a rule, active = well fitted curve in the direction sought with a large enough effect; inconclusive = small, poorly fitted or top-dose-only effect, or another doubt; inactive = no such curve, though single readings can be large; an effect the other way counts as inactive or inconclusive.
# Assays:
# [1] = Quantitative High-Throughput drug screen in 47 multiple myeloma cell lines against the NCATS MIPE library collection: Karpas620_DSMZ cell viability assay (AID 1918959); also: nearly all actives have a fitted effect of over 30% in size
# Method in brief: (§1)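 Viability readout: CellTiter-Glo luminescence following 5 min room-temperature incubation with reagent. Prior exposure: 48 h, 37C, humidified 5% CO2, 500 cells per well.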
# [2] = Quantitative High-Throughput drug screen in 47 multiple myeloma cell lines against the NCATS MIPE library collection: KHM11_PLB cell viability assay (AID 1918962); also: nearly all actives have a fitted effect of over 35% in size
# Method in brief: as §1
# [3] = Quantitative High-Throughput drug screen in 47 multiple myeloma cell lines against the NCATS MIPE library collection: JIM3_ECACC cell viability assay (AID 1918963; also: nearly all actives have a fitted effect of over 35% in size)
# Method in brief: as §1
# [4] = Quantitative High-Throughput drug screen in 47 multiple myeloma cell lines against the NCATS MIPE library collection: JIM1_ECACC cell viability assay (AID 1918964)
# Method in brief: (§2)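 Myeloma cells (500 per well) were exposed to MIPE 4.0 compounds by pin transfer and incubated 48 hours at 37C, 5% CO2. Viability was read as ATP by CellTiter-Glo luminescence, normalised to DMSO (100%) and media-only (0%) wells.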
# [5] = Quantitative High-Throughput drug screen in 47 multiple myeloma cell lines against the NCATS MIPE library collection: INA6_PLB cell viability assay (AID 1918965; also: nearly all actives have a fitted effect of over 55% in size)
# Method in brief: (§3)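 Approved and investigational drugs from MIPE 4.0 were added by pin tool to 500 cells per well. After 48 hours at 37C, ATP-based CellTiter-Glo luminescence indicated remaining viability.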
# [6] = Quantitative High-Throughput drug screen in 47 multiple myeloma cell lines against the NCATS MIPE library collection: JJN3_DSMZ cell viability assay (AID 1918966; also: nearly all actives have a fitted effect of over 50% in size)
# Method in brief: as §2
# [7] = Quantitative High-Throughput drug screen in 47 multiple myeloma cell lines against the NCATS MIPE library collection: H1112_PLB cell viability assay (AID 1918967; also: nearly all actives have a fitted effect of over 30% in size)
# Method in brief: as §2
# [8] = Quantitative High-Throughput drug screen in 47 multiple myeloma cell lines against the NCATS MIPE library collection: Karpas25_ECACC cell viability assay (AID 1918968; also: nearly all actives have a fitted effect of over 35% in size)
# Method in brief: as §2
# [9] = Quantitative High-Throughput drug screen in 47 multiple myeloma cell lines against the NCATS MIPE library collection: KMS12BM_JCRB cell viability assay (AID 1918971); also: nearly all actives have a fitted effect of over 35% in size
# Method in brief: as §1
# [10] = Quantitative High-Throughput drug screen in 47 multiple myeloma cell lines against the NCATS MIPE library collection: KMS21BM_JCRB cell viability assay (AID 1918974); settings: ATP luminescence, 48 h; viability: at 45.8 µM (top of the series)
# Method in brief: as §2
# [11] = Quantitative High-Throughput drug screen in 47 multiple myeloma cell lines against the NCATS MIPE library collection: KMS26_JCRB cell viability assay (AID 1918975); also: nearly all actives have a fitted effect of over 45% in size
# Method in brief: as §1
# [12] = Quantitative High-Throughput drug screen in 47 multiple myeloma cell lines against the NCATS MIPE library collection: MMM1_PLB cell viability assay (AID 1918976); also: nearly all actives have a fitted effect of over 35% in size
# Method in brief: (§4)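 MIPE 4.0 approved/investigational drugs; 500 cells/well; 48 h 37 °C humidified 5% CO2; CTG luminescence readout; DMSO = 100%, media = 0% viability.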
# [13] = Quantitative High-Throughput drug screen in 47 multiple myeloma cell lines against the NCATS MIPE library collection: KMM1_JCRB cell viability assay (AID 1918960); also: nearly all actives have a fitted effect of over 30% in size
# Method in brief: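 Myeloma cells, 500 per well, were exposed to MIPE 4.0 drugs by pin transfer for 48 h at 37 °C, 5% CO2. Viability was read as ATP luminescence with CellTiter-Glo, normalised to DMSO-only (100%) and medium-only (0%) wells.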
# [14] = Quantitative High-Throughput drug screen in 47 multiple myeloma cell lines against the NCATS MIPE library collection: Karpas417_ECACC cell viability assay (AID 1918961); settings: Karpas417 myeloma viability, CellTiter-Glo ATP luminescence, 48 h; viability (% of DMSO): at 45.8 µM (top of the series)
# Method in brief: as §3
# [15] = Quantitative High-Throughput drug screen in 47 multiple myeloma cell lines against the NCATS MIPE library collection: KMS12PE_JCRB cell viability assay (AID 1918972); also: nearly all actives have a fitted effect of over 30% in size
# Method in brief: as §3
# [16] = Quantitative High-Throughput drug screen in 47 multiple myeloma cell lines against the NCATS MIPE library collection: NCIH929_DSMZ cell viability assay (AID 1918978); also: nearly all actives have a fitted effect of over 35% in size
# Method in brief: as §4
# [17] = Quantitative High-Throughput drug screen in 47 multiple myeloma cell lines against the NCATS MIPE library collection: KMS20_JCRB cell viability assay (AID 1918973); also: nearly all actives have a fitted effect of over 45% in size
# Method in brief: as §2
# [18] = Quantitative High-Throughput drug screen in 47 multiple myeloma cell lines against the NCATS MIPE library collection: KMS27_JCRB cell viability assay (AID 1918970); settings: KMS27 myeloma cells, CellTiter-Glo ATP viability, 48 h; viability (% of DMSO): at 45.8 µM (top of the series); also: nearly all actives have a fitted effect of over 30% in size
# Method in brief: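 Luminescent ATP read-out (CellTiter-Glo, 5 min at room temperature) after 48 h compound exposure of 500 KMS27_JCRB cells per well; DMSO wells define full viability and media-only wells zero.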
# [19] = Quantitative High-Throughput drug screen in 47 multiple myeloma cell lines against the NCATS MIPE library collection: MOLP8_DSMZ cell viability assay (AID 1918977); also: nearly all actives have a fitted effect of over 45% in size
# Method in brief: as §4
# Potency is read from the fitted curve at half-maximal effect.
smiles,measurement,setting,value
C[C@]12CC[C@@H]3c4ccc(O)cc4CC[C@H]3[C@H]1CC[C@H]2O,Potency,[1],4.18 µM (active)
same,Potency,[2],4.69 µM (active)
same,Potency,[3],14.8 µM (active)
same,Potency,[4],5.9 µM (active)
same,Potency,[5],8.33 µM (active)
same,Potency,[6],23.5 µM (active)
same,Potency,[7],8.33 µM (active)
same,Potency,[8],10.5 µM (active)
same,Potency,[9],33.2 µM (active)
same,Potency,[10],3.32 µM (active)
same,Potency,[11],5.9 µM (active)
same,Potency,[12],16.6 µM (active)
C#C[C@]1(O)CC[C@@H]2[C@@H]3CCC4=CC(=O)CC[C@@H]4[C@H]3CC[C@@]21CC,Potency,[1],inactive
same,Potency,[13],inactive
same,Potency,[14],inactive
same,Potency,[3],inactive
same,Potency,[4],inactive
same,Potency,[5],inactive
same,Potency,[7],inactive
same,Potency,[9],1.48 µM (active)
same,Potency,[15],inactive
same,Potency,[11],inactive
same,Potency,[12],9.35 µM (active)
same,Potency,[16],inactive
C[C@H](CCC(=O)O)[C@H]1CCC2C3C[C@H](O)[C@@H]4C[C@H](O)CC[C@]4(C)C3CC[C@@]21C (some centres undefined),Potency,[1],inactive
same,Potency,[13],inactive
same,Potency,[4],inactive
same,Potency,[5],inactive
same,Potency,[7],inactive
same,Potency,[15],inactive
same,Potency,[17],inactive
same,Potency,[11],inactive
same,Potency,[12],0.833 µM (active)
same,Potency,[16],inactive
CC(N[C@H]1CCCC[C@H]1NC(=O)c1ccc(Cl)cc1)c1cccc2ccccc12 (some centres undefined),Potency,[1],0.132 µM (active)
same,Potency,[14],0.0469 µM (active)
same,Potency,[7],20.9 µM (active)
same,Potency,[8],14.8 µM (active)
same,Potency,[18],0.118 µM (active)
same,Potency,[11],inactive
same,Potency,[19],inactive
C[N+](C)([O-])CCNc1ccc(NCC[N+](C)(C)[O-])c2c1C(=O)c1c(O)ccc(O)c1C2=O,Potency,[1],inactive
same,Potency,[13],inactive
same,Potency,[5],16.6 µM (active)
same,Potency,[7],inactive
same,Potency,[8],inactive
same,Potency,[18],inactive
same,Potency,[9],18.7 µM (active)
same,Potency,[15],inactive
same,Potency,[10],inactive
same,Potency,[16],inactive
CCCNC(=O)[C@H]1O[C@H]1C(=O)N[C@H](C(=O)N1CCC[C@@H]1C(=O)OC)C(C)CC (some centres undefined),Potency,[1],5.9 µM (active)
same,Potency,[13],9.35 µM (active)
same,Potency,[14],2.96 µM (active)
same,Potency,[3],16.6 µM (active)
same,Potency,[5],16.6 µM (active)
same,Potency,[6],2.96 µM (active)
same,Potency,[8],14.8 µM (active)
same,Potency,[18],5.9 µM (active)
same,Potency,[9],5.26 µM (active)
same,Potency,[15],6.62 µM (active)
same,Potency,[11],11.8 µM (active)
same,Potency,[12],16.6 µM (active)
same,Potency,[19],2.64 µM (active)
same,Potency,[16],4.69 µM (active)
O=C(Nc1ccc(Oc2ccnc3[nH]ccc23)c(F)c1)c1cccn(-c2ccc(F)cc2)c1=O,Potency,[1],inactive
same,Potency,[13],2.64 µM (active)
same,Potency,[14],0.0047 µM (active)
same,Potency,[6],20.9 µM (active)
same,Potency,[15],inactive
same,Potency,[17],inactive
N=c1ccn2c(n1)O[C@H]1[C@@H](O)[C@@H](CO)O[C@H]12,Potency,[1],16.6 µM (active)
same,Potency,[13],10.5 µM (active)
same,Potency,[4],inactive
same,Potency,[5],4.18 µM (active)
same,Potency,[6],inactive
same,Potency,[18],5.9 µM (active)
same,Potency,[9],0.059 µM (active)
same,Potency,[15],11.8 µM (active)
same,Potency,[10],2.96 µM (active)
same,Potency,[11],inactive
same,Potency,[16],16.6 µM (active)
CC[C@H]1OC(=O)[C@H](C)[C@@H](O[C@H]2C[C@@](C)(OC)[C@@H](O)[C@H](C)O2)[C@H](C)[C@@H](O[C@@H]2O[C@H](C)C[C@H](N(C)C)[C@@H]2O)[C@](C)(OC)C[C@@H](C)C(=O)[C@H](C)[C@@H](O)[C@]1(C)O,Potency,[1],inactive
same,Potency,[13],inactive
same,Potency,[14],inactive
same,Potency,[3],inactive
same,Potency,[5],inactive
same,Potency,[7],inactive
same,Potency,[8],inactive
same,Potency,[18],inactive
same,Potency,[15],inactive
same,Potency,[17],inactive
same,Potency,[11],inactive
same,Potency,[12],inactive
same,Potency,[16],inactive
C=CC1=C(C(=O)O)N2C(=O)[C@@H](NC(=O)C(=NO)c3csc(N)n3)[C@H]2SC1,Potency,[1],inactive
same,Potency,[13],inactive
same,Potency,[2],inactive
same,Potency,[3],inactive
same,Potency,[4],inactive
same,Potency,[7],inactive
same,Potency,[8],inactive
same,Potency,[18],inactive
same,Potency,[9],inactive
same,Potency,[11],inactive
same,Potency,[16],inactive
CC(C)c1cc(C(C)C)c(CC(=O)NS(=O)(=O)Oc2c(C(C)C)cccc2C(C)C)c(C(C)C)c1,Potency,[1],inactive
same,Potency,[13],4.69 µM (active)
same,Potency,[3],7.43 µM (active)
same,Potency,[7],inactive
same,Potency,[9],16.6 µM (active)
same,Potency,[15],6.62 µM (active)
same,Potency,[11],26.4 µM (active)
same,Potency,[12],33.2 µM (active)
same,Potency,[16],inactive
Nc1cccc2c1C(=O)N(C1CCC(=O)NC1=O)C2=O (centres undefined),Potency,[1],0.0209 µM (active)
same,Potency,[13],inactive
same,Potency,[7],inactive
same,Potency,[8],8.33 µM (active)
same,Potency,[15],inactive
same,Potency,[19],inactive
CCN(C(=O)c1c(O)c2c(Cl)cccc2n(C)c1=O)c1ccccc1,Potency,[1],16.6 µM (active)
same,viability (% of DMSO),[14],104% (active)
same,Potency,[3],inactive
same,Potency,[7],inactive
same,Potency,[8],inactive
same,Potency,[18],16.6 µM (active)
same,Potency,[9],inactive
same,Potency,[16],inactive
N#CC(=Cc1ccc(O)c(O)c1)C(=O)NCc1ccccc1,Potency,[1],inactive
same,Potency,[13],inactive
same,Potency,[2],9.35 µM (active)
same,Potency,[3],8.33 µM (active)
same,Potency,[5],16.6 µM (active)
same,Potency,[7],7.43 µM (active)
same,Potency,[18],0.833 µM (active)
same,Potency,[17],8.33 µM (active)
same,Potency,[12],3.32 µM (active)
OC[C@H]1OC(O)C[C@@H](O)[C@H]1O (some centres undefined),Potency,[1],inactive
same,Potency,[14],inactive
same,Potency,[3],inactive
same,Potency,[7],inactive
same,Potency,[18],inactive
same,Potency,[11],inactive
same,Potency,[12],inactive
same,Potency,[19],inactive
CN(C)CC[C@H](c1ccc(Cl)cc1)c1ccccn1,Potency,[1],inactive
same,Potency,[13],inactive
same,Potency,[5],inactive
same,Potency,[6],inactive
same,Potency,[7],inactive
same,Potency,[8],inactive
same,Potency,[11],inactive
same,Potency,[16],inactive

# From PubChem BioAssay (NCATS)
